# KCNQ2 inh – blocks the rat KCNQ2 potassium channel. O88943. CHO-K1 KCNQ2, FluxOR thallium flux, 20 min; stronger effect = lower value. B-score at 10 µM. 310,000 compounds, 1.1% hits;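 active = fluorescence ratio B-score at most minus 3 library SDs, with starting brightness B-score within 2 library SDs, cut at about -5.5 in these data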
# Target sequence (O88943 whole entry, looked up): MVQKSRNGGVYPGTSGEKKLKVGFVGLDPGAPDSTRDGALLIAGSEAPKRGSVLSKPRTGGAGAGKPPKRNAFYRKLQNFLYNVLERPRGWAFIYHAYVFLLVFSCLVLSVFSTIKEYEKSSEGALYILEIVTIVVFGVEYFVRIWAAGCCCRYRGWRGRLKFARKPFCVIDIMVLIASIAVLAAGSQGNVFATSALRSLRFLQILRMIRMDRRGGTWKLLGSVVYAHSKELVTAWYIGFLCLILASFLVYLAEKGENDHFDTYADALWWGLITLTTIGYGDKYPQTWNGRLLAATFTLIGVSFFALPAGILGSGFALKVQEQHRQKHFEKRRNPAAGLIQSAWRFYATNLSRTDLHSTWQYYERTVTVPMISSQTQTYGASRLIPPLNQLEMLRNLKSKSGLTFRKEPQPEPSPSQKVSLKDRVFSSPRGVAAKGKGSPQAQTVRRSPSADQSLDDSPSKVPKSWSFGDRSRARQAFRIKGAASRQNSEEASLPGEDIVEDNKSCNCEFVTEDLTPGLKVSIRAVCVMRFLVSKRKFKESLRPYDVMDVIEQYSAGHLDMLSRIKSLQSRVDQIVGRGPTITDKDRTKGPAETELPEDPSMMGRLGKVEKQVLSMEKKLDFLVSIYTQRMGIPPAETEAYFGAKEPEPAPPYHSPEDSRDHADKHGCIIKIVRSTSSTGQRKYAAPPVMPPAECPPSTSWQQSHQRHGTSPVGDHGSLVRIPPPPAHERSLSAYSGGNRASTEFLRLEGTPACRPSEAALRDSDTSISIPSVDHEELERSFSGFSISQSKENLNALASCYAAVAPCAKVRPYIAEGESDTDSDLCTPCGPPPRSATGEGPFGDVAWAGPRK
# KCNQ2 pot – potentiators of rat KCNQ2 potassium channel; CHO-K1 KCNQ2, FluxOR thallium flux fluorescence; stronger effect = higher value; O88943; B-score at 10 µM; 310,000 compounds, 0.54% hits;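 active = fluorescence ratio B-score at least 3 SD of library B-scores, with initial fluorescence B-score within 3 of them, cut at about 5.3 in these data; same plate scores as AID 2156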;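 also: B-score of peak minus minimum over baseline fluorescence ratio after K+ and Tl+ stimulus; positive B-score means potentiation of KCNQ2 with more thallium influx and brighter signal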
# Kir21 conf inh – confirmation of mouse Kir2.1 potassium channel inhibitors | Kir2.1-expressing cells, FluxOR thallium flux fluorescence; stronger effect = lower value | shares compounds with KCNQ2 pot | 2,300 compounds, 41% hits | Tl flux remaining, % of negative control (stronger effect = lower value), % at 10 µM;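 active = Primary-screen hit whose thallium flux fell at least 3 control SD below untreated wells in both duplicates, with normal baseline fluorescence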;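 also: 0% = blank wells without stimulus and 100% = stimulated no-compound controls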
# HEK293 ctr – parental HEK293 activity in Kir2.1 inhibitor counter-screen; FluxOR signal as % of negative control (100 = no effect), % at 10 µM; AID 2105; shares compounds with KCNQ2 pot; parental HEK293 cells, FluxOR thallium flux fluorescence; 0% = unstimulated blank wells; 2,300 compounds, 19% hits;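 active = dye signal at least 3 control SD above or below untreated wells in both duplicates, raw fluorescence within 3, either direction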;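 also: percent is based on the flux ratio of peak minus minimum fluorescence over baseline F0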
# CHO-K1 Tl ctr – alters thallium flux in parental CHO-K1 cells, KCNQ2 counter-screen. 1,200 compounds, 43% hits. FluxOR thallium flux fluorescence; zero = vehicle mean+3SD, 100% = vehicle-minus-blank window. activity increase over 3SD of controls, % at 10 µM. shares compounds with KCNQ2 pot. AID 2282;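 active = signal rise of at least 3 SD above the untreated control mean, in both duplicate wells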;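 also: counter screen of KCNQ2 potentiator hits so any rise reflects channel-independent effects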
# KCNQ1 pot spec – tests whether KCNQ2 potentiators also act on human KCNQ1. shares compounds with KCNQ2 pot. CHO KCNQ1 stable, FluxOR thallium flux fluorescence; beyond 3SD, as % of vehicle-control signal. activation over 3SD threshold, % at 10 µM. 1,200 compounds, 28% hits. AID 2283;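 active = fluorescence ratio rise of at least 3 SD of vehicle wells above their mean, in both replicate wells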;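 also: 0% = vehicle mean plus 3 SD and 100% = vehicle minus unstimulated blank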
# KCNQ2 pot confirm – confirmation of rat KCNQ2 potassium channel potentiators; shares compounds with KCNQ2 pot; potentiation, less the hit threshold, % at 10 µM; 1,200 compounds, 68% hits; CHO-KCNQ2 cells, FluxOR thallium flux fluorescence;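 active = fluorescence ratio rising 3 SD or more over the vehicle control mean in both replicates, plus primary screen hit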;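 also: peak minus minimum thallium fluorescence divided by baseline after K/Tl stimulus; 0% = vehicle mean plus 3 SD and 100% = vehicle minus unstimulated blank difference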
# Kir2-1 sel – selectivity of KCNQ2 potentiators: effect on mouse Kir2.1; shares compounds with KCNQ2 pot; HEK293 Kir2.1, FluxOR thallium flux fluorescence; activity over 3SD threshold, % at 10 µM; 1,200 compounds, 2% hits; AID 2345;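 active = fluorescence ratio rise of at least 3 SD above the vehicle-control mean, seen in both replicates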;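 also: 0% = vehicle mean plus 3 SD and 100% = vehicle minus no-stimulus blank window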
# KCNQ2 W236L pot – rat KCNQ2 W236L mutant potentiation by KCNQ2 potentiators | CHO KCNQ2-W236L, automated patch clamp current | AID 2558 | current increase over 3SD of negative controls (%), stronger effect = higher value, % at 25 µM | 940 compounds, 10% hits | shares compounds with KCNQ2 pot;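 active = current increase at least 3 SD of the untreated controls above them in both duplicate recordings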
# Active calls of the source: *; i = inactive; nt = not tested or not shown; ! = repeats disagree. Most compounds without a hit are left out; they make up all but 1.6% or so of the library.
SMILES,KCNQ2 inh,KCNQ2 pot,Kir21 conf inh,HEK293 ctr,others
CCC(O)(CC)C(=O)N(Nc1ccc(C)cc1)c1ccc(C)cc1,i,5.6*,i,i,CHO-K1 Tl ctr=-6;KCNQ1 pot spec=-4;KCNQ2 pot confirm=-1;Kir2-1 sel=-42;KCNQ2 W236L pot=37%*
O=C(NC(=S)Nc1ccc(N2CCCCC2)c(Cl)c1)c1cccs1,i,6.6*,i,i,CHO-K1 Tl ctr=9.4*;KCNQ1 pot spec=11*;KCNQ2 pot confirm=1.0*;Kir2-1 sel=-26;KCNQ2 W236L pot=i
COc1ccc(NC(=O)C(=O)NNC(=O)c2cccs2)c(OC)c1,i,8.6*,i,240%*,CHO-K1 Tl ctr=-4;KCNQ1 pot spec=19*;KCNQ2 pot confirm=6.9*;Kir2-1 sel=-46;KCNQ2 W236L pot=i
C/C(N)=C(/C#N)C(=O)COC(=O)C1CCC(C(C)(C)C)CC1 (configuration not stated),i,5.3,28%*,i,CHO-K1 Tl ctr=8.1*;KCNQ1 pot spec=-36;KCNQ2 pot confirm=7.8*;Kir2-1 sel=-102;KCNQ2 W236L pot=i
OCCN1CCN(CCCN2c3ccccc3Sc3ccc(C(F)(F)F)cc32)CC1,i,nt,30%*,i,
Cc1cc(C)cc(NC(=O)CCN2CCOCC2)c1,i,0.01,nt,nt,
CCCCNC(=S)NC(=O)c1ccc([N+](=O)[O-])cc1,i,8.8*,i,188%*,CHO-K1 Tl ctr=2.5*;KCNQ1 pot spec=14*;KCNQ2 pot confirm=10*;Kir2-1 sel=-13;KCNQ2 W236L pot=i
CCC(CC)C(=O)N1c2ccc(F)cc2CCC1C (configuration not stated),i,nt,nt,nt,
COc1ccc(CCNc2ncnc3cc(OC)c(OC)cc23)cc1OC,i,2.1,nt,nt,
Cc1ccc(OCC(=O)NC2CCCc3ccccc32)c(C)c1 (configuration not stated),i,nt,nt,nt,
COc1ccccc1NS(=O)(=O)c1cccc(C(=O)N2CC(C)OC(C)C2)c1 (configuration not stated),i,2,nt,nt,
C/C(=C\c1ccccc1)C(=O)NCCc1ccccc1,i,nt,nt,nt,
CN(C)CCCN1c2ccccc2Sc2ccc(C(F)(F)F)cc21,i,nt,nt,nt,
Cc1cc(C)c(NC(=O)CS)c(Cl)c1,i,20*,i,i,CHO-K1 Tl ctr=-16;KCNQ1 pot spec=-2;KCNQ2 pot confirm=95*;Kir2-1 sel=-40;KCNQ2 W236L pot=i
CN(C)c1nc(-c2ccccc2)c2cnn(Cc3ccccc3)c2n1,i,nt,nt,nt,
O=[N+]([O-])c1ccc(CN2CCN(c3ccc([N+](=O)[O-])cc3)CC2)cc1,i,nt,nt,nt,
Cc1cc(Oc2ccc(-c3ccccc3)cc2)nc(N2CCOCC2)n1,i,nt,nt,nt,
CC1CCN(c2cc(C#N)c(C#N)cc2[N+](=O)[O-])CC1,i,0.25,nt,nt,
Clc1ccc2c(c1)C(N1CCNCC1)Cc1ccccc1S2 (configuration not stated),-12*,-12,32%*,i,
CCc1cccc2c(C(=O)C(F)(F)F)cn(CC(=O)N3CCOCC3)c12,i,nt,nt,nt,
CCc1ccccc1NC1=NCC(=O)N1Cc1ccc(OC)cc1,i,nt,nt,nt,
CN(CC(=O)Nc1ccccc1Br)C(=O)c1cc(S(=O)(=O)N(C)C)ccc1N1CCCC1,i,1.7,nt,nt,
CC(=O)NC(CC(=O)NC1CCCCCC1)c1ccccc1 (configuration not stated),i,1.4,nt,nt,
CC(=O)N1CCC(C(=O)c2ccc(Cl)cc2)CC1,i,nt,nt,nt,
CCN(/C=N/c1sc2c(c1C#N)CCCCC2)CC,i,nt,nt,nt,
SMILES,KCNQ2 inh,KCNQ2 pot,Kir21 conf inh,HEK293 ctr,others
O=C(Cc1ccccc1)Nc1ccc2c(c1)CCC2,i,6.5*,i,i,CHO-K1 Tl ctr=17*;KCNQ1 pot spec=-17;KCNQ2 pot confirm=81*;Kir2-1 sel=-31;KCNQ2 W236L pot=i
COc1ccc(S(=O)(=O)NCC(c2ccc(C)cc2)N2CCN(C)CC2)cc1 (configuration not stated),i,nt,nt,nt,
CC(C)n1c(=S)[nH]c2ccccc2c1=O,i,0.52,nt,nt,
COc1ccc(/C=C2\SC(=S)N(CCC(=O)NC3CCCC3)C2=O)cc1OC,i,nt,nt,nt,
CCOc1ccc(CN2CCC(Cc3ccccc3)CC2)cc1,i,0.4,41%*,i,
Cc1nnnn1/C(=C\c1ccccc1)C(=O)OCC(=O)NC(C)(C)C,i,nt,nt,nt,
O=C(NNC(=O)c1cc2ccccc2oc1=O)c1ccccc1[N+](=O)[O-],i,0.04,nt,nt,
COc1ccc(F)cc1S(=O)(=O)N1CCN(c2ccccn2)CC1,i,nt,nt,nt,
CC(=O)N1CCN(C(=O)c2cccc(NS(=O)(=O)c3ccc(Br)cc3)c2)CC1,i,1,nt,nt,
O=C(NCc1ccco1)c1ccccc1-c1ccc(C(F)(F)F)cc1,i,6.1*,i,i,CHO-K1 Tl ctr=-8;KCNQ1 pot spec=23*;KCNQ2 pot confirm=1.0*;Kir2-1 sel=-39;KCNQ2 W236L pot=i
CS(=O)(=O)N(Cc1ccccc1)c1ccc(C(=O)Nc2ccc(C(N)=O)cc2)cc1,i,nt,i,i,
C=CCN(c1nc(C)cc(OC)n1)S(=O)(=O)c1ccccc1,i,nt,55%*,72%*,
CC1CCCCN1C(=O)c1cc2ccccc2cc1O (configuration not stated),i,0.21,nt,nt,
COc1ccccc1C(=O)N/C(=C\c1ccc(Br)cc1)C(=O)NCCO,i,nt,nt,nt,
CN(CC(=O)N1CCOCC1)S(=O)(=O)c1ccc2ccccc2c1,i,1.1,nt,nt,
Cc1cccc(C(=O)NC(=S)N2CCN(C(=S)NC(=O)c3cccc(C)c3)CC2)c1,i,1.8,nt,nt,
Cc1nc(C/C(=N\N)c2ccc(O)cc2O)cs1,i,nt,nt,nt,
CC1CC(C)CN(C(=O)c2nn(C)c3c2CS(=O)(=O)c2ccccc2-3)C1 (configuration not stated),i,nt,nt,nt,
OC(CNCc1ccccc1)(c1ccc(F)cc1)c1ccc(F)cc1,i,nt,38%*,i,
CCOc1cc(N2CCOCC2)c(OCC)cc1NC(=O)CN1C(=O)NC(C)(C2CC2)C1=O (configuration not stated),i,nt,nt,nt,
COc1ccc(CCN2C(=NC(=O)CC(C)C)SC3CS(=O)(=O)CC32)cc1OC (configuration not stated),i,nt,nt,nt,

# Assay outcomes (PubChem BioAssay)
